Shown are actives, neighbours in structure and some others; about 19% of the full set was active somewhere.
DT40 TDP1 CPT: qHTS for Inhibitors of human tyrosyl-DNA phosphodiesterase 1 (TDP1): qHTS in cells in presence of CPT; chicken DT40 Tdp1-/-;hTDP1 cells + 20 nM CPT, ATP luminescence, 48 h; Potency, µM (series often up to 46.2 µM), inactives show top-dose activity change, negative = growth inhibition, most hits filed as inhibitors; actives 12% (n = 420,000); also: nearly all actives have a fitted effect of over 55% in size
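Chicken DT40 Tdp1-/- cells complemented with human TDP1, 400 cells/well, exposed to compounds plus 20 nM camptothecin for at least 48 h at 37 C; viability read as ATP content by CellTiter-Glo luminescence.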
HT1080 IDH1KD tx: qHTS for induction of synthetic lethality in tumor cells producing 2HG: qHTS for the HT-1080-IDH1KD cell line | HT-1080 IDH1 knockdown viability, ATP luminescence, 48 h | Potency, µM (top dose mostly 46.1 µM), for the others: at the top dose activity, negative = toxicity, hits mostly cytotoxic | actives 2% (n = 360,000) | AID 686971, 2013;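 also: 0% = DMSO wells and -100% = cell-free medium wells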
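% activity derives from luminescence (CellTiter-Glo), normalised to DMSO and no-cell wells. HT-1080-IDH1KD cells, 750/well, had 48 h compound exposure at 37 °C.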
KB-3-1 cytotox: qHTS assay for MDR1-selective chemotherapeutics: Primary screen using the parental adenocarcinoma cell KB-3-1 | Potency, µM (highest dose often 46.1 µM), usual class: cytotoxic | KB-3-1 viability, CellTiter-Glo ATP luminescence, 72 h | actives 1.4% (n = 400,000); also: nearly all actives have a fitted effect of over 60% in size
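Viability of parental KB-3-1 cells, measured by CellTiter-Glo luminescence, followed a 72 h incubation at 37 °C with pinned compounds in phenol-red-free DMEM containing 10% FBS.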
DT40 TDP1 no CPT: qHTS for Inhibitors of human tyrosyl-DNA phosphodiesterase 1 (TDP1): qHTS in cells in absence of CPT; DT40 Tdp1-/- hTDP1 cells, no CPT, ATP luminescence, 48 h; Potency, µM (doses to about 46.2 µM), for inactives: at the highest dose activity change, negative = growth inhibition, hits mostly inhibitors; actives 15% (n = 420,000); AID 686978, 2013; also: nearly all actives have a fitted effect of over 55% in size
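Stably hTDP1-transfected Tdp1-null chicken DT40 cells were treated with library compounds minus camptothecin and grown for at least 48 hr at 37 °C, after which cellular ATP was quantified by luminescence.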
KB-V1 MDR tox: qHTS assay for MDR1-selective chemotherapeutics: Primary screen using the drug-selected MDR subline cells KB-V1. KB-V1 MDR cells viability, CellTiter-Glo, 72 h. Potency, µM (top dose mostly 46.1 µM), usual class: cytotoxic. actives 3.4% (n = 400,000); also: nearly all actives have a fitted effect of over 60% in size
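Potencies derive from concentration-effect curves fitted to normalized luminescence (CellTiter-Glo) of KB-V1 cells treated for 72 h at 37 degrees C in phenol-red-free DMEM containing 10% FBS.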
HT1080NT lethal: qHTS for induction of synthetic lethality in tumor cells producing 2HG: qHTS for the HT-1080-NT fibrosarcoma cell line; Potency, µM (highest dose often 46.1 µM), for the others: at the top dose activity, negative = less viability, actives largely listed as cytotoxic; actives 1.6% (n = 360,000); HT-1080-NT fibrosarcoma viability, CellTiter-Glo ATP luminescence, 48 h;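 also: NT is the 2HG producing partner of a matched IDH1 knockdown line; 0% = DMSO-treated cells and -100% = media-only wells without cells; nearly all actives have a fitted effect of over 55% in size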
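HT-1080-NT fibrosarcoma cells (2HG-overproducing), 750 cells/well in RPMI with 5% FBS, dosed after 2 h and incubated 48 h at 37C. CellTiter-Glo luminescence normalized to DMSO and no-cell wells; concentration-response curves fitted and classed.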
The depositor's hits bear a star; i = inactive; ? = inconclusive; / = no result shown; ! = not confirmed by another sample. Calls follow the shape of the dose curve; as a rule, active = well fitted curve in the direction sought with a large enough effect; inconclusive = small, poorly fitted or top-dose-only effect, or another doubt; inactive = no such curve, though single readings can be large; an effect the other way counts as inactive or inconclusive. Unless noted, % is scaled to controls: 0 for no effect and ±100 for the full control effect; potency is read from the fitted curve at half-maximal effect.

SMILES	DT40 TDP1 CPT	HT1080 IDH1KD tx	KB-3-1 cytotox	DT40 TDP1 no CPT	KB-V1 MDR tox	HT1080NT lethal
COc1ccc(NC(=O)c2cnc(SC)nc2)cc1	15µM*	?	16µM*	12µM*	?	?
CCCCCC(=O)N1C[C@H](O)[C@@H](n2cc(COC(=O)c3ccccc3)nn2)C[C@@H]1c1ccc(OC)cc1	-16%	18%	i	-12%	i	12%
COc1ccc(-c2sc3cc(OC)ccc3c2-c2ccc(OCCN3CCCCC3)cc2)cc1	4.6µM*	16µM*	?	5.8µM*	?	21µM*
COc1cc(C(=O)Nc2cccc(-c3nnc(-c4ccco4)o3)c2)ccc1OC(C)=O	13µM*	-25%	i	16µM*	21µM*	-22%
CN(C)CCNC(=O)c1ccc2c(=O)n(Cc3ccc(Cl)cc3)c(=S)[nH]c2c1	21µM*	?	i	29µM*	i	23µM*
Cc1ccc(-c2csc3ncnc(N4CCc5ccccc5C4)c23)cc1	?	-25%	i	21µM*	?	-9%
COc1ccc(-c2cc(C)no2)cc1S(=O)(=O)NCc1ccc(OC(C)C)cc1	?	-4%	i	18µM*!	?	7%
COc1ccc(C(=O)NC(=S)NNC(=O)c2ccc(C)cc2)cc1	?	?	?	?	i	?
COc1ccc(C2NC(=S)N(c3ccccc3)C(C)=C2C(=O)Nc2ccccc2)cc1 (configuration not stated)	-14%	-12%	i	-15%	i	-4%
COC(=O)C[C@H]1C=C[C@H](NC(=O)C2CCOCC2)[C@@H](CO)O1	6%	18%	i	3%	i	13%
CCc1nc2ccc(C(=O)N3CCN(c4cc(C)ccc4C)CC3)cc2nc1CC	?	-1%	?	?	i	-13%
CN(C)c1ccc(/C=C/c2ccnc3c(O)ccc(O)c23)cc1	-18%	/	i	-12%	i	/
COc1ccc(C(O)c2nc(-c3cncnc3)cs2)cc1 (configuration not stated)	-11%	18%	i	?	i	?
N#Cc1cccc(NC(=O)c2cc(C3CCCCN3C(=O)c3ccccc3)on2)c1 (configuration not stated)	18µM*	-9%	i	10µM*	i	-1%
CCCC(=O)N1CCC1(C)C(=O)Nc1scc(C)c1C#N (configuration not stated)	21µM*	20%	i	15µM*	i	27%
CC(C)N(C(=O)CSc1nn2c(=O)c(C(C)(C)C)nnc2s1)c1ccccc1	21µM*	-2%	?	?	?	-2%
CCOc1cccc(CN2CCCC(N3CCN(c4cccc(Cl)c4)CC3)C2)c1O (configuration not stated)	-15%	-25%	i	?	i	-23%
COc1ccc([N+](=O)[O-])cc1NC(=O)C(C)N1CCCC1 (configuration not stated)	14%	8%	i	-14%	i	-11%
COc1cc(CN2CCCC(N3CCN(c4ccccc4C)CC3)C2)ccc1O (configuration not stated)	13µM*	?	i	?	?	-26%
O=C(Nc1cc(Cl)ccc1-n1cncn1)c1ccc([N+](=O)[O-])s1	7.3µM*	-1%	?	?	?	-21%
COc1cc(C2SCC(=O)N2c2nnc(C34CC5CC(CC(C5)C3)C4)s2)cc(OC)c1OC (configuration not stated)	18µM*	4%	i	?	?	2%
